This passage reports composite z-score and z-score results from PubChem BioAssay.

In assay [1] the test system is Wnt5a (protein binding on small-molecule microarray). Description: small molecules binding Wnt5a protein – biophysical, small-molecule microarray, 635/667 nm fluorescence, primary screen (AID 1142).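 Note: fluorescence read at 667 nm with signal to noise per printed feature.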 The conditions noted are these: 635 nm fluorescence, higher = more signal.
Assay [2] in a line: ATP-based viability of Huh7 replicon cells – cell-based, CellTiter-Glo luminescence, basal, 48 h, cytotoxicity control for HCV replication inhibitor project, primary screen (AID 1143).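 Note: Huh7 hepatoma cells carrying a hepatitis C replication reporter with no stimulus; test concentration not given here.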 The following applies: higher = more signal, called active from +8 up or from −8 down. Background: A replicon is a self-replicating genome or part of one, used to study replication in cells.
The nature of assay [3]: Pseudomonas biofilm growth suppression – PAO1 strain, BacTiter-Glo luminescence, LB-PBS, primary screen (AID 1144). The following applies: P. aeruginosa PAO1 biofilm, 12 h, higher = more signal.
Assay [4] in a line: basal CRE-LacZ reporter activity in PC12 – cell-based, unstimulated, primary screen (AID 1145). The conditions noted are these: no forskolin, luminescence, 4.5 h, higher = more signal, called active from +8 up or from −8 down.
A short description of assay [5]: forskolin-driven CRE-LacZ activity in PC12 – cell-based, CRE-LacZ reporter, forskolin-stimulated, primary screen (AID 1146).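 Note: PC12 cells with 6xCRE LacZ reporter stimulated by forskolin 10 µM; beta-galactosidase reporter signal reflecting CREB driven transcription.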 The following applies: luminescence, 4.5 h, higher = more signal, called active from +8 up or from −8 down.
In assay [6] the target is Streptavidin (Streptomyces avidinii) (UniProt P22629). Nature of the assay: compounds binding control protein streptavidin – biophysical, small-molecule microarray, 635/667 nm fluorescence, artefact control for SMM compound annotation, primary screen (AID 1147).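 Note: signal reflects streptavidin binding to arrayed compounds as a control protein.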 The conditions noted are these: higher = more signal.
Sequence of Streptavidin (Streptomyces avidinii) (P22629 whole entry, looked up): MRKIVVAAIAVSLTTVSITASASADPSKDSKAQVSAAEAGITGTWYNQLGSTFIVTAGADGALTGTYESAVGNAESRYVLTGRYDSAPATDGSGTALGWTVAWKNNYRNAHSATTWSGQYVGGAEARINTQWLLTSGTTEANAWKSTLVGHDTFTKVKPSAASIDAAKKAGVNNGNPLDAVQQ
Assay [7] in a line: probe aInhba binding on compound microarray – biochemical, small-molecule microarray, 635/667 nm fluorescence, primary screen (AID 1148).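 Note: score merges 667nm spot fluorescence with signal-to-noise for antibody binding to printed compounds.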 The conditions noted are these: higher = more signal.
Assay [8] deals with Torsin-1A (Homo sapiens) (UniProt O14656). Description: TOR1A wild-type binding on microarray – cell lysate, small-molecule microarray, lysate, 635/667 nm, primary screen (AID 1149). The following applies: COS7 hTOR1A-WT lysate, 635 nm fluorescence, higher = more signal.
Sequence of Torsin-1A (Homo sapiens) (O14656 whole entry, looked up): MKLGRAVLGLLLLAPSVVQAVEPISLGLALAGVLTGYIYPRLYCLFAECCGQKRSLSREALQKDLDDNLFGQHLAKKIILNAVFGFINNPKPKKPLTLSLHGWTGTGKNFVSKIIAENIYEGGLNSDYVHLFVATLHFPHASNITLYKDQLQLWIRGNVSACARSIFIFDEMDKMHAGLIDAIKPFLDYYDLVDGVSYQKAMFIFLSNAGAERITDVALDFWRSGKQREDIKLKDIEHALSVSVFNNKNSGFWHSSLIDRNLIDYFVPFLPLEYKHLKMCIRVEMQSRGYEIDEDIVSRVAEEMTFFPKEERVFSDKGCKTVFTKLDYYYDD
The target is the same in assay [9]. Description: torsin A mutant lysate binding on microarrays – cell lysate, small-molecule microarray, COS7 lysate, 635/667 nm fluorescence, primary screen (AID 1150).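 Note: score pools 667 nm emission and signal to noise measuring lysate protein binding.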 The conditions noted are these: COS7 hTOR1A mutant lysate, 635 nm fluorescence, higher = more signal.
Assay [10] has as its system Sonic hedgehog protein (Shh). Nature of the assay: Sonic hedgehog microarray binding compounds – biochemical, small-molecule microarray, 635/667 nm fluorescence, primary screen (AID 1151).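 Note: Shh protein binding to compounds spotted on small-molecule microarray slides; score combines spot fluorescence intensity with signal-to-noise across triplicate slides.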 The conditions noted are these: 635 nm fluorescence, higher = more signal.
Assay [11] is described as follows: optical density shifts of acrAB sulA E. coli – strain DRC41, OD650, 48 h, E. coli filamentation inducer project, primary screen (AID 1152).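 Note: E. coli MC1000 strain DRC41 lacking acrAB efflux pump and sulA.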 The following applies: higher = more signal, called active from +8 up or from −8 down.
The nature of assay [12]: probe aLefty1 binding on compound microarray – biochemical, small-molecule microarray, 635/667 nm fluorescence, primary screen (AID 1153).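 Note: score merges spot fluorescence with signal-to-noise ratio from the scanned slide images.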 The conditions noted are these: higher = more signal.
A short description of assay [13]: plasmodial surface anion channel blockers, osmotic lysis – cell-based, P. falciparum Indochina, OD700, 1 h, primary screen (AID 1154). The conditions noted are these: P. falciparum Indochina infected RBC osmotic lysis, higher = more signal, called active from +8 up or from −8 down.
Assay [14] can be described thus: plasmodial surface anion channel blockers, osmotic lysis – cell-based, P. falciparum Indochina, OD700, 2 h, primary screen (AID 1155).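 Note: lysis reports solute entry through the parasite surface anion channel PSAC.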 The following applies: P. falciparum Indochina infected erythrocytes, higher = more signal, called active from +8 up or from −8 down.
A short description of assay [15]: changes in parasitized red cell lysis, either direction – P. falciparum Indochina, OD700, 3 h, PSAC antagonist project, primary screen (AID 1156). The conditions noted are these: P. falciparum-infected erythrocytes, osmotic lysis, higher = more signal, called active from +8 up or from −8 down.
A short description of assay [16]: plasmodial surface anion channel blockers, osmotic lysis – cell-based, P. falciparum Indochina, OD700, 18 h, primary screen (AID 1157). The following applies: P. falciparum Indochina infected erythrocytes, osmotic lysis OD700, 18 h; higher = more signal, called active from +8 up or from −8 down.
Assay [17] is described as follows: S6 kinase pathway phospho-S6 level changes – cell-based, A549, cytoblot, luminescence, serum-stimulated, primary screen (AID 1158).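 Note: serum-stimulated A549 lung adenocarcinoma cells; signal is phosphorylated S6 detected by cytoblot immunostaining with HRP secondary.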 The following applies: 5 h, higher = more signal.
Assay [18] has as its target NADPH oxidase 2 (Homo sapiens) (UniProt P04839). Nature of the assay: compounds shifting NOX2 Amplex Red fluorescence – cell-based, HEK293-NOX2, PMA-stimulated, NOX inhibitor project, primary screen (AID 1159). Note: test concentration not given here. The conditions noted are these: 45 min, higher = more signal, called active from +8 up or from −8 down.
The target in assay [19] is NADPH oxidase 4 (Homo sapiens) (UniProt Q9NPH5). Description: compounds shifting NOX4 Amplex Red fluorescence – cell-based, HEK293-NOX4, tetracycline-induced, NOX inhibitor project, primary screen (AID 1160). The following applies: HEK293-NOX4, Amplex Red H2O2 fluorescence, 45 min; higher = more signal, called active from +8 up or from −8 down.
Sequence of NADPH oxidase 4 (Homo sapiens) (Q9NPH5 whole entry, looked up): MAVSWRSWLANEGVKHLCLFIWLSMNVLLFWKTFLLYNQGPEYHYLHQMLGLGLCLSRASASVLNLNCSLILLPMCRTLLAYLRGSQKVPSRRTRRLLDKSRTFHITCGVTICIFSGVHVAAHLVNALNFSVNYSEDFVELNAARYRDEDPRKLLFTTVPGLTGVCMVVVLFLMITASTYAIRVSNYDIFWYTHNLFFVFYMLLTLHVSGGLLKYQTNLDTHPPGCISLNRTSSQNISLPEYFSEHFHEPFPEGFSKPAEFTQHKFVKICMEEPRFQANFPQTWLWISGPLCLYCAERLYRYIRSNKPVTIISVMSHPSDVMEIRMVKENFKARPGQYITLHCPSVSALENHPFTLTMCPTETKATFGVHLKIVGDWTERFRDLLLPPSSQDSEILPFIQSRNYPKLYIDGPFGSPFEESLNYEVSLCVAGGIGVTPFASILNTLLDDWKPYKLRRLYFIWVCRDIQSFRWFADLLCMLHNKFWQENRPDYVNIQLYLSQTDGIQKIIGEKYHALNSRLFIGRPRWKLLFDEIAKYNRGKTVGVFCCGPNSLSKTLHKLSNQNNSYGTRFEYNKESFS
In assay [20] the target is NADPH oxidase 5 (Homo sapiens) (UniProt Q96PH1). Nature of the assay: compounds shifting NOX5 Amplex Red fluorescence – cell-based, HEK293-NOX5, NOX inhibitor project, primary screen (AID 1161). The conditions noted are these: HEK293-NOX5, ionomycin, 45 min, higher = more signal.
Sequence of NADPH oxidase 5 (Homo sapiens) (Q96PH1 whole entry, looked up): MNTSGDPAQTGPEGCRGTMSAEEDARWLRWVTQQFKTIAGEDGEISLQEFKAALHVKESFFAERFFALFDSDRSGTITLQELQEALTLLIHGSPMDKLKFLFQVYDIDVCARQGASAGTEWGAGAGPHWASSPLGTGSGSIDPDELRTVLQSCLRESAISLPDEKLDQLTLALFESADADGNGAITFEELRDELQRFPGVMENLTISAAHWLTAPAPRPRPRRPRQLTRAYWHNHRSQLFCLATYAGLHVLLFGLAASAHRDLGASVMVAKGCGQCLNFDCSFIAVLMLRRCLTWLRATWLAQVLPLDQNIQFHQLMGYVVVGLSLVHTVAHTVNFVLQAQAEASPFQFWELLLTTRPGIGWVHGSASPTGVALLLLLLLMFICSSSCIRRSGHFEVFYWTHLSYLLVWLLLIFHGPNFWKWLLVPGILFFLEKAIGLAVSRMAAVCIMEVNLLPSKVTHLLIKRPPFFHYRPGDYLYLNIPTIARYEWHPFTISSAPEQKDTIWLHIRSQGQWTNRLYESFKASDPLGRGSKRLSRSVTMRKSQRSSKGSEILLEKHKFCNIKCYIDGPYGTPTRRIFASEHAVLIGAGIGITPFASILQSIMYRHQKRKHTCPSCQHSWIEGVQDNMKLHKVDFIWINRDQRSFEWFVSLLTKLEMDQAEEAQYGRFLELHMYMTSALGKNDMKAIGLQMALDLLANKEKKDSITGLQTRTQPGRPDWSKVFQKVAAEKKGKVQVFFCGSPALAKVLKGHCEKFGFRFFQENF

Structures are written as SMILES. Calls of active or inactive are those of the source. Unless noted, the rule behind the calls is not given here.

Sequence of NADPH oxidase 2 (Homo sapiens) (P04839 whole entry, looked up): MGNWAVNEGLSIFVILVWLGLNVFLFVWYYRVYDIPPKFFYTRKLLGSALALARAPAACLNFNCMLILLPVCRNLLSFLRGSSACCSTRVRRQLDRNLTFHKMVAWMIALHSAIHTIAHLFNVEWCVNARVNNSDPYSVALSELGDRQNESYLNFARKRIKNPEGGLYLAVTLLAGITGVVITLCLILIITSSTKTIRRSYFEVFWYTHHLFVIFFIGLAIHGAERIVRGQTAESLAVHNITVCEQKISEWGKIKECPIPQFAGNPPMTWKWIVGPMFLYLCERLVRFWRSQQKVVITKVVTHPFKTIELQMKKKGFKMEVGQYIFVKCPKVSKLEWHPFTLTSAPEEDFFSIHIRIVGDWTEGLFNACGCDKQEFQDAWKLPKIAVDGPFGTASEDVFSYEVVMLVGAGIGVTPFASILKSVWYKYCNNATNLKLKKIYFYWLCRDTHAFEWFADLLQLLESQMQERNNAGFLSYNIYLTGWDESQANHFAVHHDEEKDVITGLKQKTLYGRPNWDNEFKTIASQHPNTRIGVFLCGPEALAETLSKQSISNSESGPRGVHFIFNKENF

Regarding `C=CCC(OC(C)=O)[C@@H]1[C@@H](N(Cc2cccc3ccccc23)C(=O)c2ccc(C)cc2)c2cc(OCCCO)ccc2N1C(=O)c1ccc2ccccc2c1` (stereo not given in full), the composite z-score in [1] worked out at 0.0228; in [6], 0.128; in [7] it was 0.0797; in assay [8], 0.196; in assay [9] it was 0.792; in [10] it was 0.788. Also, in [12], the composite z-score was 0.25. For the same compound, the z-score is -0.487 (inactive) in assay [2]; -0.412 (inactive) in assay [3]; 1.22 (inactive) in [4]; 0.197 (inactive) in [5]; 2.04 (inactive) in [11]; 0.306 (inactive) in assay [13]. Moreover, the z-score was -0.171 (inactive) in assay [14]; -1.1 (inactive) in assay [15]; -0.888 (inactive) in assay [16]; 1.86 in assay [17]; -1.14 (inactive) in assay [18]; 0.935 (inactive) in assay [19]. In addition, the z-score in assay [20] came out at 2.64.

As to `COCC(=C=CC[C@@H](O)c1ccccc1OCCO)C[C@@H](O)COCc1ccccc1`, the composite z-score in assay [1] was 0.561; in assay [6], -0.236; in assay [7], 0.799; in [8], 1.26; in assay [9], 0.717; in [10], 0.709. Besides, the composite z-score in assay [12] came out at 0.455. The z-score in [2] was -1.43 (inactive); in assay [3] it was -0.137 (inactive); in assay [4], 8.9 (active); in [5] it was -1.46 (inactive); in assay [11], 2.01 (inactive); in assay [13], 6.15 (inactive). The z-score in [14] was -0.29 (inactive); in [15], 0.66 (inactive); in [16], -1.22 (inactive); in assay [17], 0.719; in assay [18], 0.547 (inactive); in assay [19], 1.31 (inactive). The z-score in assay [20] is -1.66.

For the compound `O=C1C2C=CC(C(O)c3ccccn3)N(Nc3ccccc3)C2C(=O)N1c1ccccc1` (stereo not given), the composite z-score in assay [1] is -0.234; in assay [6], -0.065; in [7], 0.0013; in assay [8] it was -0.265; in assay [9], -0.382; in [10] it was -0.367. Moreover, in [12], the composite z-score is 0.0437. Moreover, the z-score in assay [2] is 0.915 (inactive); in [3] it was -0.574 (inactive); in [4], 1.02 (inactive); in assay [5] it was 0.497 (inactive); in [11], -0.803 (inactive); in assay [13] it was 1.67 (inactive). The z-score in [14] was 1.27 (inactive); in [15], -0.167 (inactive); in [16], 0.974 (inactive); in assay [17] it was -0.721; in [18] it was -1.21 (inactive); in assay [19], -3.92 (inactive). Also, the z-score in assay [20] was -2.84.

In the case of `C=CC[C@]1(C(=O)NCC(O)CO)N=C(c2ccc(OCCCO)cc2)O[C@H]1c1ccccc1N=[N+]=[N-]` (stereo not given in full), the composite z-score is 0.257 in [1]; 1.4 in [6]; 0.215 in assay [7]; 0.16 in [8]; 1.46 in assay [9]; -0.723 in assay [10]. In assay [12], this compound registered a composite z-score of 0.658. The z-score in assay [2] is -1.4 (inactive); in assay [3] it was -0.323 (inactive); in [4] it was 1.24 (inactive); in assay [5], -0.652 (inactive); in [11], 0.33 (inactive); in assay [13] it was 34.3 (active). Also, the z-score in [14] was 30.5 (active); in [15], 2 (inactive); in assay [16], 7.28 (inactive); in assay [17], -0.33; in [18], -0.357 (inactive); in [19], 1.74 (inactive). For the same compound, in [20], the z-score worked out at 0.781.
